# Pf growth 96h = inhibits malaria parasite growth, 96 h; Potency, µM (titrated, usually from 28.7 µM), for inactives: at the top dose activity change, negative = inhibition, usual class: inhibitors; 6.9% of 320,000 active; P. falciparum luciferase reporter growth, 96 h; AID 504834; note: potency is the fitted concentration of half-maximal effect; % is set by controls: 0 for no effect and ±100 for the full control effect
#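 Plates of compound plus infected erythrocytes (2% hematocrit, 0.05% parasitemia final) incubate 96 hours, 37 C, 5% CO2. Detection reagent added; reduced luminescence from the parasites' luciferase reporter flags inhibition.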
# HCMV inh = inhibitors of human cytomegalovirus | HFF cells, HCMV-luciferase reporter, 72 h; active compounds read low | activity change, negative = inhibition, % at 57.5 µM | 4.5% of 410,000 active; in the data active = activity change below about -60%; inconclusive = no clear call, values can overlap the other calls; inactive = above about -39%; note: % is set by controls: 0 for no effect and ±100 for the full control effect
#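 HFF cells seeded 16 h at 37C, treated with compounds, infected with luciferase-reporter HCMV at MOI 1 PFU/cell; luciferase read at 72 h post infection, normalized to buffer-only and Salinomycin controls.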
# Pf growth 48h = inhibits P. falciparum growth in the first generation, 48 h | P. falciparum luciferase growth in erythrocytes, 48 h | 5.9% of 310,000 active | Potency, µM (series often up to 28.7 µM), without a hit: at the top dose activity change, negative = inhibition, hits mostly inhibitors | AID 504832; note: potency is the fitted concentration of half-maximal effect; % is set by controls: 0 for no effect and ±100 for the full control effect
#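 Here the parasites carry a stable luciferase gene and grow inside erythrocytes in Albumax-based RPMI medium with compound for one erythrocytic cycle. Activity is scored as loss of luminescent signal.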
# HCV inh = inhibitors of hepatitis C virus infection. Huh7.5.1 HCVcc-Cre infection, luciferase reporter, 44 h. Potency, µM (titrated, usually from 41.8 µM), without a hit: at the highest dose activity change, negative = inhibition, actives largely listed as inhibitors. 3.4% of 340,000 active; note: potency is the fitted concentration of half-maximal effect; % is set by controls: 0 for no effect and ±100 for the full control effect
#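 Infectious HCVcc-Cre (~0.5 moi) was added to cells just after compound, with cells seeded 4 h earlier at 1,000 per well. Luciferase activity after 44 h culture reported infection; substrate was incubated 15 min at room temperature before reading.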
# Sm TGR block = inhibitors of Schistosoma mansoni thioredoxin glutathione reductase | purified TGR, DTNB reduction, TNB absorbance 405 nm | Potency, µM (titrated, usually from 114 µM), without a hit: at the highest dose activity change, negative = inhibition, hits mostly inhibitors | 3% of 360,000 active | Q962Y6; note: potency is the fitted concentration of half-maximal effect; % is set by controls: 0 for no effect and ±100 for the full control effect; nearly all actives have a fitted effect of over 60% in size
#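 Kinetic colorimetric format: TGR-catalysed, NADPH-driven DTNB reduction monitored via TNB absorbance. Enzyme dispensed at 20 nM; compound exposure 15 min at room temperature before reaction start.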
# SARS PLpro yeast = inhibitors of SARS-CoV papain-like protease in yeast | 0.19% of 330,000 active | S. cerevisiae expressing SARS-CoV PLpro, growth rescue | Potency, µM (series often up to 32.9 µM), without a hit: at the highest dose activity, positive = growth rescue, usual class: activators; calls by dose curve; note: potency is the fitted concentration of half-maximal effect; 0% is about no effect; nearly all actives have a fitted effect of over 55% in size
# Active calls of the source: *; ? = inconclusive; / = no result shown; ! = repeats disagree; [ ] = remark or other dose. Sampled rows, rich in hits. Any-hit rate of the full collection: about 15%. Unless noted, calls come from the whole dose curve; as a rule, active = well fitted curve in the direction sought with a large enough effect; inconclusive = small, poorly fitted or top-dose-only effect, or another doubt; inactive = no such curve, though single readings can be large; an effect the other way counts as inactive or inconclusive.
SMILES,Pf growth 96h,HCMV inh,Pf growth 48h,HCV inh,Sm TGR block,SARS PLpro yeast
COc1ccc(Nc2oc(-c3ccc(COc4ccccc4C)o3)nc2C#N)cc1,/,-7,/,/,0%,/
OCc1ccccc1O,?,/,-8%,/,/,/
CC(C)NC(=O)c1cc(C2CCCCN2S(=O)(=O)c2cccs2)on1 (stereo unspecified),/,-21,/,/,/,/
COc1cc2[nH]c(=S)nc(NCc3cccs3)c2cc1OC,5%,-14,?,25µM*,-5%,-1%
COc1ccccc1-c1noc(-c2ccc(NC(C)C)c([N+](=O)[O-])c2)n1,/,52,/,/,28%,/
CC1(C)C(=O)OC(c2cccn2-c2cccc([N+](=O)[O-])c2)C2(CCCCC2)C1=O (stereo unspecified),-25%,-39,13µM*,-10%,0%,-87%
COc1ccccc1-c1cc(C(=O)N/N=C/c2sccc2C)c2ccccc2n1,1.9µM*,?,1.9µM*,?,10%,1%
C[C@@H](NC(=O)[C@@H]1Cc2ccccc2CN1C(=O)OC(C)(C)C)C(=O)NC1CCCCC1,13µM*,19,?,-6%,4%,0%
COC(=O)c1ccccc1NC(=O)Cn1c(=O)n(-c2ccc(C)cc2)c(=O)c2ccccc21,/,-62*,/,/,-1%,/
Cc1ccccc1CC(=O)NC1CCN(Cc2ccccc2)CC1,-14%,25,-12%,-13%,12%,-5%
CCOc1cc(/C=C2\C(=O)ON=C2C)ccc1OCc1ccccc1,-2%,-76*,-5%,-3%,-5%,1%
CC(C)C[C@@H]1O[C@H](C(C)C)Cc2[nH][nH]c(=O)c21,/,-5,/,/,/,/
CC(C)(C)OC(=O)NCCCCCNC(=O)c1[nH]cnc1C(=O)Nc1ccccc1,?,26,?,-1%,-5%,4%
O=C(C1=C[C@H](c2ccc(Br)cc2)C[C@H](OCc2ccc(CO)cc2)O1)N1CCN(Cc2ccc3c(c2)OCO3)CC1,7.4µM*,?,?,?,?,-1%
CCCCC(C(=O)NC1CCCC1)N(Cc1ccco1)C(=O)Cn1nnc(-c2ccc(F)cc2)n1 (stereo unspecified),12µM*,-18,/,-4%,-25%,1%
O=C1/C(=C/c2ccc(Cl)cc2)SC(=S)N1CCC(=O)N1CCCCC1CCO (stereo unspecified),13µM*,-86*,-9%,?,-5%,0%
COc1ccccc1Nc1c2c(nc3ccc(NC(=O)c4cccc(F)c4)cc13)CCCC2,/,-107*,/,/,1%,/
Cc1cccc(NC(=O)CNC(=O)CSc2nc(N)cc(N)n2)c1C,7%,6,33%,6%,-16%,-2%
Clc1cccc(-c2nc3ccccn3c2Nc2ccc3c(c2)OCCO3)c1,/,-104*,/,/,0%,/
COc1ccc(NC(=O)Cn2nnc(C(=O)NCc3ccc4c(c3)OCO4)c2N)cc1,-2%,-39,35%,2%,-3%,2%
CCCCn1c(SCC(=O)NNC(=O)c2ccco2)nnc1-c1ccco1,0%,-11,24%,-2%,0%,-5%
CCCCCOc1ccc(Br)cc1CSC(=N)N,?,-98*,10µM*,7.9µM*,1%,0%
CCOC(=O)c1c(NC(=O)OC)sc(C(=O)N(CC)CC)c1C,?,-4,5.9µM*,?,-1%,-3%
Cc1ccc(OCC(=O)OCC(=O)c2cccc([N+](=O)[O-])c2)cc1C,?,19,-17%,9%,-5%,3%
Cc1ccc(Nc2nnc(-c3ccc(C)c(S(=O)(=O)N4CCOCC4)c3)c3ccccc23)c(C)c1,/,-66*,/,/,2%,/
SMILES,Pf growth 96h,HCMV inh,Pf growth 48h,HCV inh,Sm TGR block,SARS PLpro yeast
COc1ccc(C2NCCc3c2[nH]c2ccccc32)cc1CN1CCc2cc(OC)c(OC)cc2C1C (stereo unspecified),?,/,1.7µM*,11µM*,-17%,-1%
CC1CCCN(c2nc3c(c(=O)[nH]c(=O)n3C)n2Cc2ccccc2Cl)C1 (stereo unspecified),-25%,-82*,?,7%,-14%,-11%
O=C(O)c1ccc(Cn2cc(/C=C\[N+](=O)[O-])c3ccccc32)o1,87%,26,-20%,-7%,3.2µM*,-2%
CC1(C)C(N(O)C(=O)Nc2ccc(Cl)cc2)N(c2ccc(Cl)cc2)C(=O)N1CC(=O)NN (stereo unspecified),10µM*,-26,/,?,-16%,13%
O=C1CC(c2c[nH]c3ccccc23)C(=O)N1c1ccccc1 (stereo unspecified),7.4µM*,-5,11%,8%,-10%,6%
CSc1ccc(/C=C/C(=O)Nc2ccccc2)cc1,-105%,-13,127%,-28%,-3%,-10%
Cn1c(N)c(C(=O)COC(=O)c2ccc3c(c2)C(=O)N(c2ccc(Cl)cc2)C3=O)c(=O)n(C)c1=O,17%,42,3%,5%,-14%,0%
CN1CCC(N(C)S(=O)(=O)c2ccc(C(C)(C)C)cc2)CC1,-3%,-91*,2%,?,1%,1%
CC(C)(C)NC(=O)C(c1ccccc1)n1c(-c2ccccc2Br)nc2ccccc21 (stereo unspecified),/,54,/,/,/,/
CC(C)(C)N(Cc1ccccc1)C(=O)CN1C(=O)NC2(CCCCCC2)C1=O,?,-61*,?,1%,1%,3%
COc1cc2c(cc1OC)CN(S(=O)(=O)c1cccs1)CC2,1%,48,2%,2%,10%,-2%
Cc1ccc(/C=N\NC(=O)COc2ccc(C)cc2[N+](=O)[O-])cc1,?,0,?,-24%,7%,3%
NNC(=O)CP(=O)(c1ccccc1)c1ccccc1,15%,-8,-23%,2%,-2%,/

# Bioassay records deposited in PubChem BioAssay by National Center for Advancing Translational Sciences (NCATS).
